Compounds with a hit are over-represented: about 21% of the library has one in this group of screens.
NS1 function inh: influenza NS1 inhibition; Potency, µM (highest dose often 46.1 µM), inactives show top-dose activity, positive = more growth; 270,000 compounds, 0.4% hits; calls by dose curve; further: potency means the concentration at half of the fitted maximal effect; actives are rising curves; nearly all actives have a fitted effect of over 50% in size
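In this qHTS, NS1 from influenza A is expressed in budding yeast, where it slows growth. Cells are switched from glucose to 2% galactose medium (pH 6.0, -URA), treated with compound, and growth recovery is read at OD600.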
Cycloheximide cs: counter-screen hit for Shiga toxin inhibitors, cycloheximide; cell reporter, cycloheximide protein synthesis inhibition counterscreen; max response, %; 300,000 compounds, 12% hits; in the data active means max response mostly above about 13%, no sharp cut-off; inactive means mostly below about 14%; further: read at 38.3 µM for the half of the compounds with a filed dose; 0% is about no effect
Pf growth 48h: inhibits P. falciparum growth in the first generation, 48 h | P. falciparum luciferase growth in erythrocytes, 48 h | Potency, µM (titrated, usually from 28.7 µM), inactives show top-dose activity change, negative = inhibition, hits mostly inhibitors | 310,000 compounds, 5.9% hits; further: potency means the concentration at half of the fitted maximal effect; on the % scale 0 is the no-effect control and ±100 the full control effect
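Erythrocytes infected with P. falciparum carrying an integrated firefly luciferase reporter (2% hematocrit, 0.1% parasitemia final) were exposed to compounds in RPMI 1640 with 0.5% Albumax at 37 C, 5% CO2. Growth inhibition was scored as reduced luminescence.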
Shiga inhibitor: Shiga toxin inhibition | Vero cells, Shiga toxin protein synthesis inhibition reporter | inhibition, % at 38.7 µM | AID 2315 | 290,000 compounds, 9.2% hits; in the data active means inhibition mostly above about 28%, no sharp cut-off; inactive means mostly below about 43%; further: 0% is about no effect
Sm TGR block: inhibitors of Schistosoma mansoni thioredoxin glutathione reductase. Potency, µM (top dose mostly 114 µM), for inactives: at the top dose activity change, negative = inhibition, actives largely listed as inhibitors. purified TGR, DTNB reduction, TNB absorbance 405 nm. 360,000 compounds, 3% hits. AID 485364. Q962Y6; further: potency means the concentration at half of the fitted maximal effect; on the % scale 0 is the no-effect control and ±100 the full control effect; nearly all actives have a fitted effect of over 60% in size
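First, TGR (20 nM dispensed) and NADPH were mixed with compound. Second, a 15 min room-temperature incubation followed. Third, further NADPH and then DTNB were added to start the reaction. Finally, TNB absorbance was monitored kinetically.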
Pf growth 96h: P. falciparum growth inhibition at 96 hours; P. falciparum luciferase reporter growth, 96 h; Potency, µM (doses to about 28.7 µM), for inactives: top-dose activity change, negative = inhibition, hits mostly inhibitors; 320,000 compounds, 6.9% hits; further: potency means the concentration at half of the fitted maximal effect; on the % scale 0 is the no-effect control and ±100 the full control effect
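Luminescence readout: decreased luciferase signal marks inhibited growth of reporter-expressing P. falciparum in infected red cells (2% hematocrit, 0.05% parasitemia final), exposed to compound two generations (96 h, 37 C, 5% CO2).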
The depositor's hits bear a star; ? = inconclusive; nt = not tested or not shown; [ ] = another dose, or the depositor's remark. Unless noted, the call rests on the fitted dose curve; in most records, active means well fitted curve in the direction sought with a large enough effect; inconclusive means small, poorly fitted or top-dose-only effect, or another doubt; inactive means no such curve, though single readings can be large; an effect the other way counts as inactive or inconclusive.

SMILES | NS1 function inh | Cycloheximide cs | Pf growth 48h | Shiga inhibitor | Sm TGR block | Pf growth 96h
COc1ccc(-n2c3c(c(=O)[nH]c2=O)C(NC(C)=O)(C(F)(F)F)C(=O)N3)cc1 (stereo not given) | nt | -1.7 | 13.2% | -2.2 | -0.3% | 136.9%
CN(C)c1nc(N)c2ncc(=S)[nH]c2n1 | nt | -1.3 | 3.2%[5.75 µM] | 1.3 | -2.2% | 4.0%[5.75 µM]
CC(=O)Nc1ccc(S(=O)(=O)Nc2cccc(-c3ccc4nncn4n3)c2)cc1 | nt | -3.3 | -25.9% | -7.3 | 5.1% | 2.08µM*
COc1cc(/C=N/NC(=O)c2ccc(O)cc2)ccc1OCC(=O)N1CC(C)OC(C)C1 (stereo not given) | 6.9% | 14.1* | -6.3% | 36.9* | 1.1% | 10.8%
O=C(NC12CC3CC(CC(C3)C1)C2)N1CCN(c2ccccc2)CC1 | -11.0% | -3.4 | ? | 17.8 | -8.2% | 375.2%
COc1ccc(OC)c(CNC(=O)c2cc3c(=O)oc4ccc(C)cc4c3s2)c1 | nt | nt | nt | nt | 0.5% | nt
Cn1c2ccccc2c2cnn(CC(=O)N3CCCCC3)c(=O)c21 | -4.1% | 17.3* | 14.9% | 29.9 | 10.2% | 28.2%
CCOC(=O)N/N=C/c1c(C)nn(-c2ccccc2Cl)c1Cl | -5.1% | 26.6* | ? | 33.4 | 3.5% | 10.4µM*
COc1ccc(OC)c(C(=O)N(C)C2CCCN(Cc3ccccc3F)C2)c1 (stereo not given) | 16.9% | -1.0 | 0.0% | -26.6 | -0.8% | ?
Cc1cc(C)cc(OCC(=O)OCc2nnc(-c3ccccc3)o2)c1 | nt | 1.1 | 3.2% | 23.6 | 0.2% | -0.4%
Cc1ccccc1C(=O)N[C@H](C(=O)OCC(=O)c1ccc[nH]1)C(C)C | -26.6% | 0.2 | -2.5% | -2.8 | -11.2% | 318.2%
CCc1ccc(NC(=S)Nc2ccc3cn[nH]c3c2)cc1 | -3.0% | 14.0 | 30.7% | 49.9* | 1.1% | 5.3%
N#Cc1nc(Cc2cccc3ccccc23)oc1NCCCN1CCOCC1 | -8.4% | -0.7 | ? | 7.8 | 0.0% | 1.3%
Cc1ccc2c(c1)S/C(=C/c1ccc[n+](C)c1)N2CCO | nt | -8.6 | ? | 13.3 | -3.1% | 6.2%
NCCC1([N+](=O)[O-])CCNCC1 | -5.2% | nt | nt | nt | nt | nt
COc1ccc(C(=O)/C(=C\c2sccc2C)c2nc3ccccc3o2)cc1 | -10.6% | 18.8* | ? | 49.4 | -14.8% | 3.29µM*
CCC(C)Nc1nc2c(c(=O)n(C)c(=O)n2C)n1Cc1ccc(Cl)cc1 (stereo not given) | 0.1% | -3.4 | ? | -3.4 | 0.0% | 6.57µM*
COc1ccc(N2CCN(S(=O)(=O)c3cccc4cccnc34)CC2)cc1 | -4.7% | 0.2 | nt | 28.5 | 2.2% | -37.6%
Cc1cc(/C=C(\C#N)C(=O)Nc2ccccc2F)c(C)[nH]1 | -9.5% | 45.6* | 178.3% | 63.6* | ? | -26.7%
COc1ccccc1NC(=O)c1c(C)nn(-c2ccccc2)c1Cl | -42.2% | 14.2* | -27.9% | 12.8 | -7.1% | -17.6%
Cc1cc(Br)ccc1SCC(=O)OCC(=O)NC1CCCC1 | nt | 5.3 | -2.7% | -8.4 | -9.5% | 15.3%
COc1cccc(SCc2noc(C(=O)NCc3ccccc3)c2C(=O)NCc2ccccc2)c1 | 7.6% | -4.0 | 34.4% | -8.5 | 15.0% | 62.6%
Cc1ccc(NC(=O)C2=C(O)c3sccc3N(C)S2(=O)=O)cc1 | 10.2% | 23.1* | -5.9% | 26.7 | 0.9% | 13.6%
Cn1/c(=N/NC(=O)c2ccccc2Br)sc2ccccc21 | nt | 36.5* | 57.5% | 87.4* | 3.5% | 146.9%

Screening results: PubChem BioAssay, National Center for Advancing Translational Sciences (NCATS)
